Assay results published in article PMC5540273 (PLoS ONE, 2017).

Experiments:
Conditions in all cases: concentration: 1 μM, replicates: in singlicate; n = 1
[1] = test system: MAST1
[2] = test system: T1, MEK1
T1 construct: gene MAP2K1

[3] = test system: T2, MEK2
T2 construct: gene MAP2K2

[4] = test system: T3, MEK3
T3 construct: gene MAP2K3

[5] = test system: T4, MEK4
T4 construct: gene MAP2K4

[6] = test system: T5, MEK5
T5 construct: gene MAP2K5

[7] = test system: T6, MEK6
T6 construct: gene MAP2K6

[8] = test system: MELK
[9] = test system: MERTK
[10] = test system: MET
[11] = test system: T7, MINK
T7 construct: gene MINK1

[12] = test system: MKK7
[13] = test system: MKNK1
[14] = test system: MKNK2
[15] = test system: T8, MLCK
T8 construct: gene MYLK3

[16] = test system: T9, MLK1
T9 construct: gene MAP3K9

[17] = test system: MLK2
[18] = test system: MLK3
[19] = test system: MRCKA
[20] = test system: T10, MRCKB
T10 construct: gene CDC42BPB
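Also: KINOMEscan kinase panel screen.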

Structure (SMILES) | %Inh [1] | %Inh [2] | %Inh [3] | %Inh [4] | %Inh [5] | %Inh [6] | %Inh [7] | %Inh [8] | %Inh [9] | %Inh [10] | %Inh [11] | %Inh [12] | %Inh [13] | %Inh [14] | %Inh [15] | %Inh [16] | %Inh [17] | %Inh [18] | %Inh [19] | %Inh [20]
Fc1ccc(-c2nc3n(c2-c2ccncc2)CCS3)cc1 [GI98581] | 0% | 0% | 0% | 0% | 12% | 14% | 0% | 5% | 12% | 0% | 45% | 0% | 0% | 2% | 15% | 3% | 19% | 21% | 2% | 25%
Cn1cncc1C(=O)NC1CCN(c2ccnc(Nc3ccc(F)cc3)n2)C1 (stereo not drawn) [GSK1379717] | 0% | 0% | 0% | 11% | 28% | 3% | 0% | 0% | 5% | 0% | 0% | 10% | 0% | 5% | 0% | 0% | 0% | 0% | 2% | 0%
CC(C)c1cc(-c2ccc3c(N)n[nH]c3c2)nc(N)n1 [GSK2250882] | 0% | 0% | 0% | 0% | 8% | 29% | 5% | 15% | 21% | 0% | 21% | 0% | 36% | 82% | 16% | 0% | 0% | 18% | 12% | 0%
COc1nccc(-c2c(-c3ccc(F)cc3)ncn2CCCN2CCOCC2)n1 [SB-282852] | 20% | 0% | 25% | 31% | 23% | 7% | 0% | 0% | 19% | 0% | 0% | 23% | 54% | 42% | 0% | 0% | 0% | 0% | 12% | 0%
CN1c2ccc(-c3ccc(C(N)=O)cc3)cc2-c2[nH]ncc2S1(=O)=O | 0% | 41% | 17% | 16% | 0% | 24% | 0% | 10% | 46% | 14% | 53% | 3% | 0% | 0% | 0% | 19% | 26% | 3% | 0% | 3%
Cc1ccc(NC(=O)Nc2ccc(Cl)c(C(F)(F)F)c2)cc1-c1ccc(C(=O)Nc2ccncc2)cc1 [GSK1398470] | 0% | 0% | 0% | 0% | 24% | 29% | 0% | 13% | 0% | 13% | 20% | 0% | 3% | 0% | 0% | 10% | 36% | 17% | 1% | 5%
Cl.Cl.Cl.N#Cc1ccc(CCNc2nccc(-c3cccc(CN4CCNCC4)c3)n2)cc1 [GSK2137462] | 0% | 0% | 0% | 5% | 20% | 35% | 7% | 38% | 20% | 0% | 3% | 0% | 46% | 2% | 0% | 0% | 0% | 0% | 48% | 19%
CNc1cc(-c2ccc3c(N)n[nH]c3c2)nc(N)n1 [GSK2224810] | 18% | 2% | 0% | 0% | 18% | 37% | 14% | 48% | 31% | 0% | 29% | 0% | 4% | 31% | 73% | 7% | 0% | 2% | 6% | 8%
O=C1NC(=O)C(c2ccc(Cl)cc2)=C1Nc1ccc(O)cc1 [SB-340867] | 24% | 0% | 0% | 9% | 0% | 8% | 0% | 1% | 0% | 0% | 11% | 0% | 0% | 0% | 0% | 0% | 0% | 4% | 8% | 0%
Cc1ccc(NC(=O)Nc2ccccc2F)cc1-c1ccc(C(=O)Nc2ccncc2)cc1 [GSK1398477] | 0% | 0% | 0% | 0% | 26% | 37% | 0% | 14% | 31% | 0% | 0% | 0% | 4% | 0% | 11% | 4% | 17% | 33% | 17% | 30%
CS(=O)(=O)CCNCc1nc(-c2ccc3ncnc(Nc4ccc(OCc5ccccc5)c(Cl)c4)c3c2)cs1.Cl [GW582764] | 43% | 0% | 0% | 0% | 16% | 84% | 0% | 0% | 9% | 0% | 0% | 0% | 0% | 0% | 89% | 0% | 0% | 0% | 3% | 0%
NS(=O)(=O)c1cccc(N/C=C2\C(=O)Nc3ccc(S(=O)(=O)Cc4c(Cl)cccc4Cl)cc32)c1 [GSK398099] | 0% | 0% | 0% | 1% | 23% | 14% | 0% | 0% | 0% | 23% | 80% | 0% | 0% | 12% | 0% | 0% | 0% | 0% | 15% | 0%
COc1cccc(CNC(=O)NC2CCN(c3ccnc(Nc4ccc(F)cc4)n3)C2)c1 (stereo not drawn) [GSK1379723] | 6% | 10% | 0% | 0% | 36% | 53% | 0% | 0% | 26% | 0% | 0% | 31% | 13% | 8% | 0% | 0% | 0% | 0% | 29% | 8%
CSc1ccc(-c2nc3n(c2-c2ccncc2)CCC3)cc1 [SKF-105561] | 16% | 1% | 25% | 18% | 0% | 22% | 0% | 18% | 0% | 0% | 15% | 1% | 0% | 20% | 0% | 0% | 0% | 0% | 0% | 0%
Nc1ncnc2occ(-c3ccc4c(c3)CCN4C(=O)Cc3cc(F)ccc3F)c12 [GSK2645446] | 0% | 0% | 0% | 0% | 2% | 92.3% | 0% | 3% | 34% | 0% | 0% | 0% | 0% | 0% | 0% | 0% | 10% | 6% | 22% | 0%
Cc1cnc(N)c(/C=C/c2cncc(C(=O)NCCc3ccc(Cl)cc3Cl)c2)c1.Cl [GSK190937] | 5% | 0% | 0% | 0% | 34% | 41% | 0% | 2% | 29% | 0% | 4% | 0% | 0% | 2% | 6% | 0% | 0% | 0% | 5% | 2%
Cc1cccc2c(-c3ccncn3)c(-c3ccc(F)cc3)nn12 [GW515532] | 7% | 0% | 0% | 0% | 19% | 10% | 0% | 0% | 15% | 0% | 0% | 0% | 0% | 3% | 0% | 0% | 28% | 4% | 0% | 0%
Fc1ccc(-c2nc[nH]c2-c2ccncc2)cc1 [SB-217360] | 0% | 36% | 58% | 32% | 6% | 66% | 0% | 0% | 19% | 0% | 58% | 9% | 0% | 0% | 0% | 0% | 30% | 1% | 37% | 27%
CS(=O)(=O)Cc1ccc(Nc2nccc(-c3c(-c4cccc(NC(=O)C5CCCCC5)c4)nn4ncccc34)n2)cc1 [GSK350559] | 39% | 32% | 19% | 42% | 16% | 98.3% | 0% | 0% | 12% | 10% | 0% | 21% | 25% | 13% | 3% | 2% | 7% | 13% | 0% | 0%
Cc1ccc(NC(=O)Nc2ccc(Cl)cc2)cc1-c1ccc(C(=O)Nc2ccncc2)cc1 [GSK1398472] | 0% | 0% | 0% | 0% | 26% | 11% | 0% | 0% | 0% | 0% | 11% | 21% | 10% | 7% | 0% | 0% | 0% | 15% | 16% | 0%
COC(=O)C(NC(=O)NC1CCN(c2ccnc(Nc3ccc(F)cc3)n2)C1)c1ccccc1 (stereo not drawn) [GSK1379712] | 0% | 19% | 0% | 0% | 16% | 86% | 0% | 20% | 0% | 0% | 7% | 32% | 24% | 6% | 5% | 0% | 0% | 6% | 10% | 0%
